Bioassay records deposited in PubChem by several laboratories.
Hits are enriched below; roughly 2.7% of the tested compounds scored in any of these assays.
bovine MsrA act: bovine MsrA enzyme activators, primary screen, biochemical, absorbance, HTS; Methionine sulfoxide reductase A (Bos taurus); purified bovine MsrA, absorbance read-out; activation, % at 10.6 µM; 360,000 tested, 0.3% active; AID 602163, 2012; in the data active means activation above about 7.5%;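 further: 0% = vehicle and 100% = reference activator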
rCAG RNA binder: binders of r(CAG) RNA repeats, primary screen, biochemical, fluorescence; inhibition, % at 3 µM; 370,000 tested, 1.3% active; r(CAG) RNA repeat, TO-PRO-1 dye displacement fluorescence;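 active means inhibition above the plate cutoff, the mean of all test compounds on that plate plus 3 SD, cut at about 35% in these data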;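 further: 0% = DMSO alone and 100% = 100 µM mitoxantrone as full dye displacement; higher means more dye released from RNA so lower well fluorescence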
MsrA inh: bovine MsrA enzyme inhibitors, primary screen, biochemical, absorbance, HTS; Methionine sulfoxide reductase A (Bos taurus); purified bovine MsrA, absorbance read-out; inhibition, % at 15.5 µM; 360,000 tested, 0.75% active; AID 651718, 2012; in the data active means inhibition above about 4.5%;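 further: 0% = vehicle wells with enzyme and 100% = reference inhibitor wells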
NadD block: inhibitors of S. aureus NadD, primary screen, biochemical, colorimetric, uHTS; Nicotinate-nucleotide adenylyltransferase NadD (Staphylococcus aureus N315); purified NadD enzyme, colorimetric absorbance read-out; inhibition, % at 20 µM; 360,000 tested, 0.78% active; in the data active means inhibition above about 26%
rCAG binder conf: small molecules binding CAG repeat RNA – biochemical, fluorescence, confirmation. shares compounds with rCAG RNA binder. r(CAG) RNA repeat, TO-PRO-1 dye displacement fluorescence. inhibition, % at 3 µM. 4,300 tested, 70% active. AID 652065, 2013;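 active means inhibition above a per-plate cutoff, the mean inhibition of sample wells plus 3 SD, cut at about 35% in these data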;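 further: loss of TO-PRO-1 fluorescence as compound displaces dye from 1x1 AA loop RNA; 0% = DMSO only wells and 100% = 100 µM mitoxantrone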
dCAG dye counter: displacement of TO-PRO-1 from CAG DNA duplex, counter-screen for rCAG RNA repeat binder project, biochemical, fluorescence, TO-PRO-1 dye, d(CAG) DNA oligo. shares compounds with rCAG RNA binder. d(CAG) DNA oligo TO-PRO-1 dye displacement. inhibition, % at 3 µM. 4,300 tested, 94% active. AID 652068, 2013;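 active means inhibition above its plate's cutoff, the mean test-well inhibition plus 3 SD, cut at about 4.8% in these data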;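 further: 0% = DNA dye mix with DMSO and 100% = 100 µM mitoxantrone; hits displace the dye from DNA and so lower well fluorescence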
DNA CAG DR: inhibitors of DNA CAG/GTC TO-PRO-1 complex, dose response, counter-screen for rCAG RNA repeat binder project, biochemical, fluorescence, TO-PRO-1 dye | 250 tested, 20% active | IC50, µM | shares compounds with rCAG RNA binder | AID 686960, 2013 | DNA CAG/GTC duplex TO-PRO-1 dye displacement fluorescence; in the data active means IC50 below about 10 µM
Starred values were filed as active, the others as inactive; nt = no result shown; ! = not confirmed by another sample.

SMILES	bovine MsrA act	rCAG RNA binder	MsrA inh	NadD block	rCAG binder conf	dCAG dye counter	others
CCN(C1=NS(=O)(=O)c2ccccc21)N(CC)S(=O)(=O)c1ccc(C)cc1	3	-1	1	-2	nt	nt
O=C(O)[C@H]1CCCN1C(=O)c1ccccc1N1C(=O)[C@@H]2Cc3c([nH]c4ccccc34)C(c3cccc(Cl)c3)N2C1=O (stereo partly specified)	-2	39*	2	15	65*	22*
CCOc1ccc(CCNC(=O)c2cccc(S(=O)(=O)N3CCN(C(C)=O)CC3)c2)cc1OCC	-5	-6	-1	-3	nt	nt
O=C(O)C(Cc1ccccc1)Nc1ccc([N+](=O)[O-])cc1[N+](=O)[O-] (stereo unspecified)	-2	27	3	-2	nt	nt
O=S(=O)(c1ccc(Cl)cc1)n1nnc2ccccc21	0	0	-1	0	nt	nt
O=C(NNC(=S)NC(=O)c1ccccc1[N+](=O)[O-])c1ccccc1O	-4	2	4	8	nt	nt
CCN(C(=O)COc1ccc(C(C)=O)cc1)c1cccc2ccccc12	-7	2	-1	-1	nt	nt
O=S(=O)(Nc1cccc2c1ccc1cccn12)c1cccs1	-4	38*	2	6	32	13*
C[C@H](CO)N1C[C@H](C)[C@H](CN(C)Cc2ccc(C(=O)O)cc2)OCc2ccccc2-c2c(n(C)c3ccccc23)C1=O	0	48*	0	10	50*	14*
Cc1ccc(S(=O)(=O)NN=C(c2ccccc2)c2cccs2)cc1	-2	36*	3	-6	19	6.7*
Cc1ccc(S(=O)(=O)Nc2ccccc2-c2ccccc2NS(=O)(=O)c2ccc(C)cc2)cc1	-5	74*	1	3	89*	59*
CCOC(=O)C1=NOC2(C1)C(=O)Nc1c(Cl)cccc12 (stereo unspecified)	-1	2	1	4	nt	nt
C=CCNc1nc2ccccc2nc1NS(=O)(=O)c1ccc(Br)cc1	0	49*	1	-2	42*	9.8*
COc1cccc(-c2cc3nc(-c4ccccc4)cc(N4CCN(C(=O)c5ccoc5)CC4)n3n2)c1	3	15	0	20	nt	nt
O=C(CCc1ccccc1O)N/N=C/c1ccc(Sc2cccc3cccnc23)o1	-4	9	2	22	nt	nt
COc1cc(/C=C/C(=O)O)ccc1OS(=O)(=O)c1c(C)c(C)cc(C)c1C	-6	56*	1	-1	56*	16*
CCc1ccc(-n2c(=S)sc3c(=O)n(-c4ccccc4C)c(SCC(=O)O)nc32)cc1	-11	41*	2	1	44*	13*
COc1cc(/C=N/Nc2ccc(Cl)c(C(=O)O)c2)ccc1OC(=O)c1ccccc1F	-4	66*	3	5	80*	47*
COc1ccc([N+](=O)[O-])cc1-c1[nH]c(-c2ccc(C(=O)O)cc2)nc1-c1ccccc1	-7	55*	3	3	48*	16*
CC(C)Oc1cccc(-c2n[nH]c(=S)n2N=Cc2cccc([N+](=O)[O-])c2)c1	nt	51*	nt	nt	57*	17*
CC(C)C[C@@H](CO)N1CCN(Cc2cccnc2)CCC1=O	-9	-1	0	1	nt	nt
COc1ccc(NC(=O)C2(S(=O)(=O)c3ccc(C)cc3)CC2)cc1OC	-5	-1	2	-4	nt	nt
O=c1cc(-c2ccccc2)[nH]n1-c1ccccc1	-2	59*	0	5	8	3
Cc1[nH]n(-c2ccccc2)c(=O)c1C1(C(F)(F)F)C(=O)N(c2ccccc2)C2=C1C(=O)CC(C)(C)C2 (stereo unspecified)	-3	36*	2	2	22	7.3*
COc1ccc(-c2cccc(NS(=O)(=O)c3ccc([N+](=O)[O-])cc3)c2)nn1	-2	15	-1	-13	nt	nt
SMILES	bovine MsrA act	rCAG RNA binder	MsrA inh	NadD block	rCAG binder conf	dCAG dye counter	others
Cc1ccc(-c2csc3nc(SCC(=O)Nc4ccc(Cl)c(C(=O)O)c4)[nH]c(=O)c23)cc1	0	81*	0	17	55*	20*
O=[N+]([O-])c1cc(Cl)ccc1Nc1ccccc1	-12	nt	nt	-4	nt	nt
Cc1c(/C=C2\SC(=Nc3cccc(C(=O)O)c3)NC2=O)c2ccccc2n1C	-7	45*	2	7	40*	15*
N#Cc1c(Nc2ccccc2)c(/C=N/N=C/c2ccccc2)c[nH]c1=O	-2	13	0	3	nt	nt
O=C(O)c1ccc(COc2ccccc2/C=C2\NC(=O)N(Cc3ccccc3F)C2=O)cc1	-5	42*	3	21	45*	14*
Cc1noc(NS(=O)(=O)c2ccc(N/C=C\C(=O)c3cccc4ccccc34)cc2)c1C	-5	72*	2	13	81*	46*
O=C(O)COc1ccccc1/C=N/NC(=O)Cc1csc(Nc2cccc(C(F)(F)F)c2)n1	-5	59*	2	12	55*	17*
Cc1noc(NS(=O)(=O)c2ccc(NC(=O)/C=C/c3ccc(Br)cc3)cc2)c1C	-8	82*	3	6	67*	33*
Cc1ccc(S(=O)(=O)N2[C@@H](c3cccc(Cl)c3)C(C(=O)O)=CC[C@H]2c2ccc(Cl)cc2)cc1	-6	10	0	8	nt	nt
COc1ccc(Br)cc1/C=C(\C(=O)O)c1ccc(S(=O)(=O)N2CCCC2)s1	-2	52*	2	5	47*	14*
O=C(O)/C(=C\c1cccc([N+](=O)[O-])c1)c1ccc(S(=O)(=O)N2CCCCC2)s1	-1	38*	1	-3	44*	14*
CC(C)CN1C(=O)CSCC1(C)C(=O)NCc1ccccc1 (stereo unspecified)	nt	1	0	nt	nt	nt
CCOc1cc(/C=C2\C(=N)N3N=C(S(C)(=O)=O)SC3=NC2=O)ccc1OCCOc1cccc(OC)c1	-1	49*	1	31*	92*	73*
O=S(=O)(Nc1ncccn1)c1ccc(NC(=S)NCCc2ccc(Cl)cc2)cc1	1	38*	0	-1	10	2
Cc1c(Br)cc(-c2nnco2)cc1Br	-3	40*	2	-4	4	1
CCSc1ncc(Cl)c(C(=O)Nc2ccc(S(=O)(=O)Nc3onc(C)c3C)cc2)n1	-14	54*	1	-5	29	6.9*
COc1ccc(C(=O)N/C(=C\c2cn(C)c3ccccc23)C(=O)N2CCOCC2)cc1	-3	-2	1	8	nt	nt
